A number with no mark means an inactive call. Records with an inconclusive call do not appear. Active and inactive are the calls of the source. Unless noted, the call rests on the fitted dose curve; in most records, active means well fitted curve in the direction sought with a large enough effect; inconclusive means small, poorly fitted or top-dose-only effect, or another doubt; inactive means no such curve, though single readings can be large; an effect the other way counts as inactive or inconclusive.

For assay [1], the target named is Arylsulfatase A (Homo sapiens) (UniProt P15289). In words: qHTS screen for enhancers of Arylsulfatase A (ASA1): LOPAC Validation Assay (AID 720538). The gist of the method: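 First, ASA-I179S fibroblasts from an MLD patient adhered for 6 hrs. Next, compounds were added for 48h. Then pNCS substrate (0.5mM final) with lysis buffer reacted 14h at room temperature before NaOH stop and fluorescence measurement.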
Sequence of Arylsulfatase A (Homo sapiens) (P15289 whole entry, looked up): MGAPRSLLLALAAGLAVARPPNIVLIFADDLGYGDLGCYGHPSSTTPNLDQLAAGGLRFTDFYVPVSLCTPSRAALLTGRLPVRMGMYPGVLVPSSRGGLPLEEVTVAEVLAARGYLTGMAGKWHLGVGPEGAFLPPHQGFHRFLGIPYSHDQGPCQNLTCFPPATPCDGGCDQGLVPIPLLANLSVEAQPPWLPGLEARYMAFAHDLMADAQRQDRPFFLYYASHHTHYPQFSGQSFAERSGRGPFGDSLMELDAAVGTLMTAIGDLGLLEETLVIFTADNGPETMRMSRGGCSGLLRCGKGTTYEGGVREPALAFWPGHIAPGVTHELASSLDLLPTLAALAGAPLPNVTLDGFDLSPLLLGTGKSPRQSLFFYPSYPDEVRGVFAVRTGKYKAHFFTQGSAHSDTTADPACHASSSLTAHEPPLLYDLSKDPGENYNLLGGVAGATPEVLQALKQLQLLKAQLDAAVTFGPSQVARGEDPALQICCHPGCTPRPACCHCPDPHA
(In general: Quantitative high-throughput screening tests each substance at several concentrations.)

Assay [2] is described as follows: qHTS for compounds that reverse cellular toxicity of Amyloid beta (A-beta) peptide in yeast: LOPAC Validation Assay (AID 720559).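 Further: plate controls were DMSO for no effect and equimolar ferric chloride plus clioquinol rescue for full effect.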 The gist of the method: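 Activity is expressed relative to DMSO and an equimolar ferric chloride/clioquinol mix. Compounds were pinned into medium with A-beta-expressing yeast, grown 48 hr at 30 C, then read by absorbance at 600 nm.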

A short description of assay [3]: qHTS for Activators of Parkin Expression: LOPAC Validation Assay (NLuc Reporter) (AID 720572;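 further: 0% = DMSO and 100% = positive control compound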). In short, it runs like this: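 Neuronal line stably carrying a FLuc/NLuc coincidence reporter under the Parkin promoter, seeded 24 h, then dosed in 7-point series for 24 h at 37 C. NLuc luminescence read after FLuc; normalized to DMSO and positive control (100%).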
A short description of assay [4]: qHTS for Activators of Parkin Expression: LOPAC Validation Assay (FLuc Reporter) (AID 720573;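 further: 0% = DMSO and 100% = positive control compounds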). In short, it runs like this: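 A neuronal cell line harbouring FLuc and NLuc reporters behind the Parkin promoter was exposed to compounds for 24 h. Firefly luciferase signal, measured after 10 min with detection reagent, was scaled to DMSO and positive-control wells.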

Assay [5] addresses Hexokinase-4 (Homo sapiens) + Glucokinase regulatory protein (Homo sapiens) (UniProt P35557+Q14397). In words: qHTS assay for inhibitors of recombinant human GCK-GKRP interaction: Diaphorase-coupled assay (AID 743205). The gist of the method:
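Inhibitors of the GCK–GKRP complex relieve GKRP suppression of GCK, detected through a G6PDH–diaphorase cascade reducing resazurin. Human GST-GCK and FLAG-GKRP are used at 10 nM with 5 mM glucose and 0.4 mM ATP.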

Assay [6] deals with Peroxisome proliferator-activated receptor alpha (Homo sapiens) (UniProt Q07869). In words: qHTS assay for small molecule agonists of the peroxisome proliferator-activated receptor alpha (PPARalpha) signaling pathway (AID 651778). Further: potency means the concentration at half of the fitted maximal effect. On max response: % of control where 0% means no effect. The note with it: PathHunter PPARalpha complementation, chemiluminescence, 6 h; max response: stronger effect = higher value. The gist of the method:
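Cells plated at 2,000/well and held overnight at 37 C, 5% CO2, then compound added by pin tool for 6 hr; after PathHunter detection reagent and 60 min at room temperature, chemiluminescence from enzyme complementation was read.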

Assay [7] is described as follows: qHTS assay for small molecule agonists of the antioxidant response element (ARE) signaling pathway measured by Nrf2-dependant transcriptional activity (AID 720636; active means well fitted curve in the direction sought with a large enough effect in the repeat runs; an effect the other way counts as inactive or inconclusive; further: % of control where 0% means no effect). The gist of the method:
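ARE-luc HepG2 cells carrying an Nrf2-responsive luciferase reporter were plated in medium with 1% dialyzed FBS, left 6 hr at 37 C to attach, then exposed to compound for 16 hr. Luciferase luminescence was read after ONE-Glo addition.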

Assay [8] in a line: qHTS assay for small molecule agonists of the antioxidant response element (ARE) signaling pathway measured by Nrf2-dependant transcriptional activity - cell viability counter screen (AID 720653; active means well fitted curve in the direction sought with a large enough effect in the repeat runs; an effect the other way counts as inactive or inconclusive; further: on the % scale 0 is the no-effect control and ±100 the full control effect). The note with it: ARE-bla HepG2 viability, CellTiter-Glo ATP luminescence, 16 h; stronger effect = lower value. The gist of the method: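 ARE-bla HepG2 cells (2,000/well) rested 5 hrs at 37C/5% CO2, then exposed to compounds in DMSO for 16 hrs. Viability was read in the same wells as intracellular ATP by luminescence, 30 min at room temperature after reagent addition.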

The nature of assay [9]: qHTS assay for small molecule agonists of the antioxidant response element (ARE) signaling pathway (AID 651741; active means well fitted activation curve with a large enough effect in the signal ratio; the % refers to the signal ratio; further: potency means the concentration at half of the fitted maximal effect). In short, it runs like this:
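ARE-bla HepG2 cells (beta-lactamase reporter under ARE control) were plated at 2,000 cells/well, preincubated 5 h at 37 C/5% CO2, then treated with DMSO-dissolved compounds for 16 h at 37 C; LiveBLAzer B/G FRET substrate added, fluorescence read after 2 h at room temperature.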

Assay [10] can be described thus: qHTS assay for small molecule activators of the p53 signaling pathway (AID 651743; active means well fitted activation curve with a large enough effect in the signal ratio, not every such curve was filed as active; the % refers to the signal ratio; further: series mostly up to about 92 µM; % of control where 0% means no effect). The note with it: HCT-116 p53RE-bla, beta-lactamase FRET ratio, 16 h; stronger effect = higher value. In short, it runs like this:
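p53RE-bla HCT-116 cells with a stably integrated beta-lactamase reporter under p53 response elements were plated, rested 5 hours at 37 C/5% CO2, then exposed to compounds in DMSO for 16 hours at 37 C. LiveBLAzer B/G FRET substrate was read after 2 hours at room temperature.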

Assay [11] is described as follows: qHTS assay for small molecule activators of the nuclear factor-kappa B (NF-kB) signaling pathway (AID 651749; active means well fitted activation curve with a large enough effect in the signal ratio; the % refers to the signal ratio; further: series mostly up to about 77 µM; % of control where 0% means no effect). The note with it: NF-kB-bla ME-180 cells, beta-lactamase FRET ratio, 16 h; stronger effect = higher value. The gist of the method: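 ME-180 cells stably carrying a beta-lactamase reporter under an NF-kB response element were exposed to compound or DMSO vehicle for 16 hr at 37C, 5% CO2. Pathway activation was read by FRET, since reporter expression disrupts FRET.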

A short description of assay [12]: qHTS assay for environmental chemicals that activate the Aryl hydrocarbon Receptor (AhR) signaling pathway (AID 651777). Further: % of control where 0% means no effect; nearly all actives have a fitted effect of over 15% in size. The note with it: 1A2-DRE human hepatoma cells, luciferase, 24 h; stronger effect = higher value. The gist of the method:
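Human hepatoma 1A2-DRE cells, stably carrying a dioxin response element and CYP1A2 promoter driving luciferase, were exposed to compounds for 24 hr at 37 C and 5% CO2. Luciferase signal was then read after 30 min One-Glo at room temperature.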

For assay [13], the target named is Tumor necrosis factor (Homo sapiens) (UniProt P01375). In words: qHTS assay to identify small molecules that stimulate Tumor Necrosis Factor-alpha (TNF-alpha) secretion (AID 651757; active means well fitted curve in the direction sought with a large enough effect in the signal ratio; the % refers to the signal ratio; further: 0% is about no effect). In short, it runs like this:
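Secreted TNF-alpha from compound-treated THP-1 cells (17 hrs, 37 C) was quantified with a homogeneous time-resolved fluorescence antibody assay.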

Assay [14] can be described thus: qHTS assay to identify small molecules that stimulate interleukin-8 (IL-8) secretion (AID 651758; active means well fitted activation curve with a large enough effect in the signal ratio; the % refers to the signal ratio; further: 0% is about no effect). In short, it runs like this:
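THP-1, 2000 cells/well; cpd 16 h, 37 C; add cryptate + XL665 anti-IL-8 Abs; RT 1-3 h; TR-FRET read.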

Assay [15] concerns the target Nuclear receptor ROR-gamma (Homo sapiens) (UniProt P51449). In words: qHTS assay for small molecule antagonists of the retinoid-related orphan receptor gamma (ROR-gamma) signaling pathway (AID 651802). Further: series mostly up to about 92 µM; on the % scale 0 is the no-effect control and ±100 the full control effect; nearly all actives have a fitted effect of over 60% in size. In short, it runs like this: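 Antagonism is scored as a fall in luminescence from a RORE-luciferase reporter in CHO cells expressing ROR under a TET-inducible promoter, measured 16hr after doxycycline induction in the presence of compound.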

Assay [16] is described as follows: qHTS assay for small molecule antagonists of the retinoid-related orphan receptor gamma (ROR-gamma) signaling pathway - cell viability counter screen (AID 720652; active means well fitted curve in the direction sought with a large enough effect in the repeat runs; an effect the other way counts as inactive or inconclusive;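 further: series mostly up to about 92 µM; compound exposure lasted 16 hr before ATP read; on the % scale 0 is the no-effect control and ±100 the full control effect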). In short, it runs like this: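 Cytotoxicity is quantified via intracellular ATP (CellTiter-Glo luminescence) in doxycycline-induced CHO ROR response element-luciferase reporter cells treated with compound for 16 hr at 37 C, 5% CO2.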

Sequence of Peroxisome proliferator-activated receptor alpha (Homo sapiens) (Q07869 whole entry, looked up): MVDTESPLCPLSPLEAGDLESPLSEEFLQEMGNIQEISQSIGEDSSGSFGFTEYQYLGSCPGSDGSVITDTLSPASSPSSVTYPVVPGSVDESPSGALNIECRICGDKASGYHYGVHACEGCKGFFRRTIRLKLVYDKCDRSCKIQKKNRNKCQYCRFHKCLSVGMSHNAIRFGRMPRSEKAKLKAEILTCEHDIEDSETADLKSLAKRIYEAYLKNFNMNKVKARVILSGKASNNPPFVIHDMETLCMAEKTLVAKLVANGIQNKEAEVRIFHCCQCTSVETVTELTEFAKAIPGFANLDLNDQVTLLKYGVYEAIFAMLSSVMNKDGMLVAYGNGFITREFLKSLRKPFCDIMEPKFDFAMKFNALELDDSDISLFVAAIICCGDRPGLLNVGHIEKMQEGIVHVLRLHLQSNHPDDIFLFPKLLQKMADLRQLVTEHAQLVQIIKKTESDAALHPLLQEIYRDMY
Sequence of Hexokinase-4 (Homo sapiens) + Glucokinase regulatory protein (Homo sapiens) (P35557 whole entry, looked up): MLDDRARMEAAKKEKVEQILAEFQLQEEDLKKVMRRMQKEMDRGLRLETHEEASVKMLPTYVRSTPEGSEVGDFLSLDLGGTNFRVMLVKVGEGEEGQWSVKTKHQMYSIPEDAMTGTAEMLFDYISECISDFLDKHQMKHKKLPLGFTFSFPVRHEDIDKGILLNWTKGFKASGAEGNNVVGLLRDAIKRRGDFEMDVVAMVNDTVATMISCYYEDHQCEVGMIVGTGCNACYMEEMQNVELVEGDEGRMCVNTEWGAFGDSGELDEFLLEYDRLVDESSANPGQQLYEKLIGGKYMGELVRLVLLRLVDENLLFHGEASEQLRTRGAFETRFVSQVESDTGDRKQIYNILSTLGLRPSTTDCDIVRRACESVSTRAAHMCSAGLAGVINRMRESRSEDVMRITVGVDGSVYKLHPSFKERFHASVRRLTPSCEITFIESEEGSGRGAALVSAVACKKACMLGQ
Sequence of Hexokinase-4 (Homo sapiens) + Glucokinase regulatory protein (Homo sapiens) (Q14397 whole entry, looked up): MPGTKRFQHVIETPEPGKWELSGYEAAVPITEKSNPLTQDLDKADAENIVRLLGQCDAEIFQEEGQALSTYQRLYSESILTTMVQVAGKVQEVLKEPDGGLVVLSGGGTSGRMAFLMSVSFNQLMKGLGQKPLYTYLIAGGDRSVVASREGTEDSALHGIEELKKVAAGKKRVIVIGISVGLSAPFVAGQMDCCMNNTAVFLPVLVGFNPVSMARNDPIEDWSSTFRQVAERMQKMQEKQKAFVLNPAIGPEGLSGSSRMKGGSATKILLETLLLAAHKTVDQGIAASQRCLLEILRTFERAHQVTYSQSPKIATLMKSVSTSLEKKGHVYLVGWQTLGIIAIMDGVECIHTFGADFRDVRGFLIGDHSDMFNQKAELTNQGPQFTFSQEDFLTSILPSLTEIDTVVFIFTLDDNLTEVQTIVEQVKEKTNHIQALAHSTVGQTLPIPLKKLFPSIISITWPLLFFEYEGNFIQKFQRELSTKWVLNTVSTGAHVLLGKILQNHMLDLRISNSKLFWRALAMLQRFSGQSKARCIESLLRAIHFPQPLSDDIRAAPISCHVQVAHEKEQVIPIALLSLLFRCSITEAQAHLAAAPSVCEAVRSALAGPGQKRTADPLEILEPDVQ
Sequence of Nuclear receptor ROR-gamma (Homo sapiens) (P51449 whole entry, looked up): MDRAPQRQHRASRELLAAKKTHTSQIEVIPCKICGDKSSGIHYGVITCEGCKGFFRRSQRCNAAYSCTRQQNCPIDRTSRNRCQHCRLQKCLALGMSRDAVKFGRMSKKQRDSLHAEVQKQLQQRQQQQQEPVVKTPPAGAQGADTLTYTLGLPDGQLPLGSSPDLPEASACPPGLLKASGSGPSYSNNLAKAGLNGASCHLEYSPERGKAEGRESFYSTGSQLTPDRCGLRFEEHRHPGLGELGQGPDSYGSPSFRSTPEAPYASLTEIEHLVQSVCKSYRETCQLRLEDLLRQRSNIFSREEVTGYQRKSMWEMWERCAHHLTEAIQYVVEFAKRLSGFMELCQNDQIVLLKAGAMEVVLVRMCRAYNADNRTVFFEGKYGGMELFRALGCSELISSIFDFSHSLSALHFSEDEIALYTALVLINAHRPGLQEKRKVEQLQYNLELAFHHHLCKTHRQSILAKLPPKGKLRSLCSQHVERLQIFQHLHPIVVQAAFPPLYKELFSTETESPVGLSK
Sequence of Tumor necrosis factor (Homo sapiens) (P01375 whole entry, looked up): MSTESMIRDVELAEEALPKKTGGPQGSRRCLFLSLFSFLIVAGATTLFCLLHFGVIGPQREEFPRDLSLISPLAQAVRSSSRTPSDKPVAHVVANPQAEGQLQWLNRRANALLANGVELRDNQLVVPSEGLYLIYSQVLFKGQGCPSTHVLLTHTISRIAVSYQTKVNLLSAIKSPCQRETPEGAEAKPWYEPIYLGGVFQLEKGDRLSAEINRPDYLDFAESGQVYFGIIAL

Regarding `COc1ccc(CCn2nnnc2C2(c3ccc(C)cc3)CC2)cc1`, the Potency result in assay [1], in [3], in assay [4] and in assay [5] was “inactive” in each case. Besides, the compound was called inactive in assay [2].

`CC[C@@H]1Cc2cc(O)ccc2C2=C1c1ccc(O)cc1C[C@H]2CC`: the max response in [6] was -2.38%; in [8] it was -25.6%. Besides, the Potency result in assay [1], in assay [3], in assay [4] and in assay [5] was “inactive” throughout. Further, the compound was called inactive in assay [2] and in assay [7].

Consider `CNc1cc(NS(=O)(=O)c2ccc(N)cc2)nc(NC)n1`, for which the Potency entry in assay [1], in assay [3], in assay [4] and in [5] was “inactive” in each case. In addition, in [2], the call was inactive.

As for `CN1Cc2sccc2C(c2ccc(O)c(O)c2)C1` (centres undefined), the Potency entry in [1], in [3], in assay [4] and in assay [5] was “inactive” each time. In addition, the compound was classed as inactive in assay [2].

In the case of `CCCc1c(OCCCOc2ccc(OCC(=O)O)cc2)ccc(C(C)=O)c1O`, the Potency in assay [9] was 54.5 µM (active); in assay [6] it was 11.2 µM (active). The activation in [10] was 16.9%; in assay [11], -3.53%; in assay [12] it was 0.459%. The Potency entry in [1], in assay [3], in assay [4] and in assay [5] was “inactive” each time. Also, the call in [2] and in assay [7] was inactive. The max response in [8] is 7.96%.

In the case of `N=C(N)SCCc1cnc[nH]1`, the Potency entry in [1], in assay [3], in assay [4] and in [5] was “inactive” in each case. In [2], the outcome was inactive.

As to `Clc1nccc2c1ccc1ccccc12`, the Potency result in assay [1], in assay [3], in assay [4] and in [5] was “inactive” each time. Moreover, in assay [2], the result was inactive.

Consider `C=CCNc1ncnc2ccc(Br)cc12`, for which the Potency result in assay [1], in assay [3], in assay [4] and in [5] was “inactive” in each case. Moreover, the result in [2] was inactive.

As for `O=C(O)c1cc(=O)cc(C(=O)O)[nH]1`, the Potency result in assay [1], in assay [3], in assay [4] and in assay [5] was “inactive” in each case. The compound was called inactive in assay [2].

With `CC(=O)C(C)=O`, the activation was -1.05% in [10], -1.05% in assay [11] and -0.684% in [12]. Further, the result in [13], in assay [14], in assay [15], in assay [2], in assay [7] and in assay [16] was inactive. Further, the figures for the max response in assay [6] and in assay [8] were -2.24% and -2.25%, respectively. The Potency entry in [3], in assay [4] and in [5] was “inactive” throughout.

For `CCCCCCCCCCC/C=C\C(C)(C)/C=C\CCCC(=O)O`, the Potency result in assay [1], in assay [3], in assay [4] and in assay [5] was “inactive” throughout. In addition, in [2], the compound was called inactive.

Regarding `Cn1c(=O)c2[nH]c(C3CCCC3)nc2n(C)c1=O`, the Potency entry in assay [1], in assay [3], in assay [4] and in assay [5] was “inactive” each time. The result in [2] was inactive.

Turning to `NCCCCN`, the Potency result in assay [1], in [3], in assay [4] and in assay [5] was “inactive” in each case. Moreover, in assay [2], the call was inactive.

Consider `CC(C)NCC(O)COc1ccc(CC(N)=O)cc1` (centres undefined), for which the Potency result in [1], in assay [3], in assay [4] and in [5] was “inactive” each time. In addition, the call in assay [2] was inactive.
